PubChem BioAssay (Tox21)
A number with no mark means an inactive call. Activity calls are given as the source filed them. Calls follow the shape of the full dose curve.

test: G protein-coupled receptor (GPCR) small molecule agonists, calcium flux assay: HEK293 wild type cell line counter screen (AID 1920065); settings: HEK293 WT calcium flux, fluorescence, agonist mode; series mostly up to 57.6 µM; activation: at the top concentration
Text: U.S. Tox21 Program National Center for Advancing Translational Sciences [NCATS] Division of Preclinical Innovation [DPI] U.S. Environmental Protection Agency [EPA] National Institutes of Environmental Health Sciences [NIEHS] National Toxicology Program [NTP] U.S. Food and Drug Administration [FDA] Assay overview: The increased intracellular calcium release that occurred upon G protein-coupled receptor (GPCR) activation led to the frequent use of calcium flux assays to detect GPCR activation. For the purpose of studying and screening compounds that may activate GPCR, receptor-overexpressing models were typically generated using Hek293 wild-type (WT) cells. In order to eliminate the compounds that may have induced calcium release for non-specific activation, a counter-assay utilizing calcium flux on Hek293 WT cells was performed. The data were formulated in order to serve as a control for any calcium flux detection utilizing Hek293 cells with either GPCR overexpression or gene modification. The procurement of Hek293 WT cells from ATCC. Fluorescence intensity can be utilized to determine the activation of the compound in a calcium flux assay. As a counter control, this cell line was utilized to screen the Tox21 10K compound library.
Assay Protocol Summary: Hek293 cells were dispensed at 1500cells/4uL/well in 1536-well black wall/clear bottom plates using a multidrop dispenser. After the assay plates were incubated at a 37 C/5% CO2 incubator for 18 hours, 4 uL of Calcium Dye Solution was added to each well. The plates were incubated at 37 C for 1 hour. For agonist mode, 23 nL of compounds dissolved in DMSO, positive control (ATP) or DMSO only was transferred to the assay plate by a pin tool station. The fluorescence intensity in the plates was measured using FDSS 7000EX kinetic plate reader with a filter set of Ex/Em=480/540 for 3 min at 1 sec intervals. Each test compound was measured at 15 concentrations and in triplicates.
% is scaled to controls: 0 for no effect and ±100 for the full control effect; potency is read from the fitted curve at half-maximal effect.

Row | Compound | activation | Potency
1 | [As]#[In] | 0.428% | 
2 | COc1cc(CCN)cc(OC)c1OC | 0.872% | 
3 | CCOC(=O)/C=C(C)/C=C/C[C@@H](C)CCCC(C)C | 2.15% | 
4 | CC(C)(OO)c1ccccc1 | 1.38% | 
5 | SCc1ccco1 | 0.474% | 
6 | CC(C)=CCOc1c2occc2cc2ccc(=O)oc12 | -1.08% [at 26.5 µM] | 
7 | CCCC[N+](CCCC)(CCCC)CCCC | -0.258% | 
8 | Cc1ccc(N(SC(F)(Cl)Cl)S(=O)(=O)N(C)C)cc1 |  | 38.9 µM (active)
9 | O=C1c2ccccc2C(=O)c2ccccc21 | 0.614% [at 11.8 µM] | 
10 | ClCCCN1CCN(c2cccc(Cl)c2)CC1 | -0.0691% [at 26.5 µM] | 
11 | O=C1NC(=O)C(=O)C(=O)N1 | -0.533% | 
12 | C[C@]12CC[C@H]3[C@@H](CCC4=CC(=O)CC[C@@H]43)[C@@H]1CC[C@@H]2OC(=O)CCc1ccco1 | -1.64% [at 26.5 µM] | 
13 | COP(=O)(OC)Oc1ccc([N+](=O)[O-])cc1 | -0.345% | 
14 | Oc1cccc(Cl)c1Cl | -0.917% | 
15 | CCCCCOC(=O)c1ccccc1C(=O)OCCCCC |  | inactive
16 | CN[C@@H](C)[C@H](O)c1ccccc1 | -0.271% [at 26.5 µM] | 
17 | CC1Sc2c(C(=O)O)c(=O)c3cc(F)c(N4CCNCC4)cc3n21 (stereo not given) | -0.609% [at 26.5 µM] | 
18 | CNC(=O)Oc1cc(C)c(SC)c(C)c1 | -1.9% | 
19 | Oc1cccc(Cl)c1 | -1.8% | 
20 | CCc1ccc(C2CCNCC2)cc1 | -1.14% [at 26.5 µM] | 

Row | Compound | activation | Potency
21 | CN1C(=S)CN=C(c2ccccc2)c2cc(Cl)ccc21 | -0.12% [at 26.5 µM] | 
22 | Cc1cc(C)c(C2=C(OC(=O)CC(C)(C)C)C3(CCCC3)OC2=O)c(C)c1 | 0.0762% | 
23 | C[N+]1(CCF)[C@@H]2CC[C@H]1CC(OC(=O)C(O)(c1ccccc1)c1ccccc1)C2 (stereo not given in full) | 1.26% [at 26.5 µM] | 
24 | C[C@]12CC[C@H]3[C@@H](CCC4=CC(=O)CC[C@@]43C)[C@@H]1CC[C@@H]2C(=O)O | 0.269% [at 26.5 µM] | 
25 | Cc1nc(N)nc(N)n1 | -0.47% | 
26 | COc1cc(CC(C)N)cc2c1OCO2 (stereo not given) | 0.289% | 
27 | O=C(CCCN1CCC(n2c(=O)[nH]c3ccccc32)CC1)c1ccc(F)cc1 | 2.09% [at 26.5 µM] | 
28 | CCS(=O)(=O)c1cccnc1S(=O)(=O)NC(=O)Nc1nc(OC)cc(OC)n1 | -0.138% | 
29 | CC1(C)[C@H](C=C(Cl)Cl)[C@@H]1C(=O)O[C@@H](C#N)c1cccc(Oc2ccccc2)c1 | 0.0939% | 
30 | CC(=O)c1cc(C(C)(C)C)cc2c1CCC2(C)C | 0.0301% | 
31 | C=CC(=O)[O][Sn]([CH2]CCC)([CH2]CCC)[CH2]CCC |  | 38.9 µM (active)
32 | CN(C1CCCCC1)C1CCCCC1 | 0.127% | 
33 | CCN(CC)CCc1c[nH]c2ccccc12 | 0.0724% | 
34 | CCC(OC(C)=O)C(CC(C)NC)(c1ccccc1)c1ccccc1 (stereo not given) | 1.24% | 
35 | c1ccc2nc(N3CCNCC3)ccc2c1 | -0.332% [at 26.5 µM] | 
36 | CC(=O)NNc1ccccc1 | -0.204% | 
37 | CC(=O)[O-].[Tl+] | -0.114% | 
38 | CC(C)(C)NCC(O)c1ccccc1Cl (stereo not given) | 0.109% [at 26.5 µM] | 
39 | COC(=O)C1=CCCN(C)C1 | 1.87% [at 26.5 µM] | 
40 | [F][Sn]([c]1ccccc1)([c]1ccccc1)[c]1ccccc1 | 1.82% | 
